# In PubChem BioAssay AID1159580 (chemical genetic matrix, 2015):
# The campaign covered roughly 5,500 compounds. About 2,000 (36%) were called active. Not shown: some 18% with an inconclusive outcome. Some of the results follow. Values without a mark were called inactive. Cut-off read from the data, not from the text of the source: active = normalized growth mostly below about 0.91 (no sharp cut-off); inconclusive = no clear call, values can overlap the other calls; inactive = mostly above about 0.92.
# Experiment: chemical genetic growth profiling, strain panel (AID 1159580);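 note: tested at 20 µM; growth read once vehicle control cultures reached saturation at 30 °C; 1 = growth at the plate median or of vehicle wells; lower values mean less growth of the strain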
# Conditions: growth OD
smiles,measurement,setting,value
CCCSc1ccc2nc(NC(=O)OC)[nH]c2c1,normalized growth,"S. cerevisiae deletion strains, locus YJR075W, strain HOC1, hits give low values",0.97
same,normalized growth,"S. cerevisiae deletion strains, locus YKL009W, strain mrt4, hits give low values",0.938
same,normalized growth,"S. cerevisiae deletion strains, locus YKL068W, hits give low values",0.972
same,normalized growth,"S. cerevisiae deletion strains, locus YKL085W, strain MDH1 (second series), hits give low values",0.986
same,normalized growth,"S. cerevisiae deletion strains, locus YKL085W, strain MDH1, hits give low values",0.986
same,normalized growth,"S. cerevisiae deletion strains, locus YKL160W, strain elf1, hits give low values",1.01
same,normalized growth,"S. cerevisiae deletion strains, locus YKL190W, strain CNB1, hits give low values",0.988
same,normalized growth,"S. cerevisiae deletion strains, locus YKR001C, strain vps1, hits give low values",0.882 (active)
same,normalized growth,"S. cerevisiae deletion strains, locus YKR026C, strain gcn3, hits give low values",1.01
same,normalized growth,"S. cerevisiae deletion strains, locus YKR091W, strain srl3, hits give low values",1.01
same,normalized growth,"S. cerevisiae deletion strains, locus YLL001W, strain dnm1, hits give low values",0.999
same,normalized growth,"S. cerevisiae deletion strains, locus YLL026W, hits give low values",1.01
same,normalized growth,"S. cerevisiae deletion strains, locus YLL041C, strain sdh2, hits give low values",1
same,normalized growth,"S. cerevisiae deletion strains, locus YLR027C, strain aat2, hits give low values",1
same,normalized growth,"S. cerevisiae deletion strains, locus YLR039C, strain RIC1, hits give low values",0.731
same,normalized growth,"S. cerevisiae deletion strains, locus YLR058C, strain SHM2, hits give low values",0.988
same,normalized growth,"S. cerevisiae deletion strains, locus YLR102C, strain apc9, hits give low values",0.973
same,normalized growth,"S. cerevisiae deletion strains, locus YLR113W, strain HOG1, hits give low values",0.979
same,normalized growth,"S. cerevisiae deletion strains, locus YLR221C, strain rsa3, hits give low values",1.01
same,normalized growth,"S. cerevisiae deletion strains, locus YLR258W, strain gsy2, hits give low values",1.01
same,normalized growth,"S. cerevisiae deletion strains, locus YLR262C, strain YPT6 (second series), hits give low values",0.874
same,normalized growth,"S. cerevisiae deletion strains, locus YLR262C, strain YPT6, hits give low values",0.732
same,normalized growth,"S. cerevisiae deletion strains, locus YLR268W, strain sec22, hits give low values",0.847 (active)
same,normalized growth,"S. cerevisiae deletion strains, locus YLR320W, strain mms22, hits give low values",1.01
same,normalized growth,"S. cerevisiae deletion strains, locus YLR330W, strain CHS5, hits give low values",0.982
same,normalized growth,"S. cerevisiae deletion strains, locus YLR342W, strain FKS1 (second series), hits give low values",1.01
same,normalized growth,"S. cerevisiae deletion strains, locus YLR342W, strain FKS1, hits give low values",1.02
same,normalized growth,"S. cerevisiae deletion strains, locus YLR357W, strain rsc2, hits give low values",0.975
same,normalized growth,"S. cerevisiae deletion strains, locus YLR370C, strain arc18, hits give low values",1
same,normalized growth,"S. cerevisiae deletion strains, locus YLR371W, strain rom2, hits give low values",0.967
same,normalized growth,"S. cerevisiae deletion strains, locus YLR384C, strain iki3, hits give low values",0.997
same,normalized growth,"S. cerevisiae deletion strains, locus YLR418C, strain cdc73, hits give low values",0.886
same,normalized growth,"S. cerevisiae deletion strains, locus YML016C, strain PPZ1, hits give low values",0.993
same,normalized growth,"S. cerevisiae deletion strains, locus YML032C, strain rad52, hits give low values",0.947
same,normalized growth,"S. cerevisiae deletion strains, locus YML120C, strain ndi1, hits give low values",1
same,normalized growth,"S. cerevisiae deletion strains, locus YML124C, strain tub3, hits give low values",0.202 (active)
same,normalized growth,"S. cerevisiae deletion strains, locus YMR058W, strain fet3, hits give low values",1.01
same,normalized growth,"S. cerevisiae deletion strains, locus YMR078C, strain ctf18, hits give low values",0.964
same,normalized growth,"S. cerevisiae deletion strains, locus YMR125W, strain sto1, hits give low values",1.02
same,normalized growth,"S. cerevisiae deletion strains, locus YMR129W, hits give low values",1.01
same,normalized growth,"S. cerevisiae deletion strains, locus YMR205C, strain PFK2, hits give low values",1.03
same,normalized growth,"S. cerevisiae deletion strains, locus YMR223W, strain ubp8, hits give low values",0.997
same,normalized growth,"S. cerevisiae deletion strains, locus YMR231W, strain pep5, hits give low values",1.03
same,normalized growth,"S. cerevisiae deletion strains, locus YMR263W, strain SAP30, hits give low values",0.941
same,normalized growth,"S. cerevisiae deletion strains, locus YMR307W, strain GAS1, hits give low values",1.19
same,normalized growth,"S. cerevisiae deletion strains, locus YNL067W, strain RPL9B, hits give low values",0.942
same,normalized growth,"S. cerevisiae deletion strains, locus YNL071W, strain lat1, hits give low values",1.02
same,normalized growth,"S. cerevisiae deletion strains, locus YNL128W, strain TEP1, hits give low values",0.989
same,normalized growth,"S. cerevisiae deletion strains, locus YNL153C, strain GIM3, hits give low values",0.0651 (active)
same,normalized growth,"S. cerevisiae deletion strains, locus YNL183C, strain NPR1, hits give low values",0.896
same,normalized growth,"S. cerevisiae deletion strains, locus YNL209W, strain ssb2, hits give low values",1
same,normalized growth,"S. cerevisiae deletion strains, locus YNL233W, strain BNI4, hits give low values",0.965
same,normalized growth,"S. cerevisiae deletion strains, locus YNL248C, strain rpa49, hits give low values",1
same,normalized growth,"S. cerevisiae deletion strains, locus YNL250W, strain rad50, hits give low values",0.999
same,normalized growth,"S. cerevisiae deletion strains, locus YNL271C, strain bni1, hits give low values",0.973
same,normalized growth,"S. cerevisiae deletion strains, locus YNL298W, strain CLA4, hits give low values",0.947
same,normalized growth,"S. cerevisiae deletion strains, locus YNL307C, strain MCK1, hits give low values",0.948
same,normalized growth,"S. cerevisiae deletion strains, locus YNL322C, strain KRE1 (second series), hits give low values",1.01
same,normalized growth,"S. cerevisiae deletion strains, locus YNL322C, strain KRE1, hits give low values",0.996
same,normalized growth,"S. cerevisiae deletion strains, locus YNR049C, strain mso1, hits give low values",1.01
same,normalized growth,"S. cerevisiae deletion strains, locus YNR052C, strain pop2, hits give low values",0.958
same,normalized growth,"S. cerevisiae deletion strains, locus YOL006C, strain TOP1, hits give low values",0.729
same,normalized growth,"S. cerevisiae deletion strains, locus YOL012C, strain htz1",0.603
same,normalized growth,"S. cerevisiae deletion strains, locus YOL147C, strain pex11, hits give low values",0.967
same,normalized growth,"S. cerevisiae deletion strains, locus YOR001W, strain rrp6, hits give low values",1.01
same,normalized growth,"S. cerevisiae deletion strains, locus YOR061W, strain CKA2, hits give low values",0.996
same,normalized growth,"S. cerevisiae deletion strains, locus YOR069W, strain VPS5, hits give low values",0.99
same,normalized growth,"S. cerevisiae deletion strains, locus YOR070C, strain gyp1, hits give low values",1.01
same,normalized growth,"S. cerevisiae deletion strains, locus YOR080W, strain dia2, hits give low values",1.02
same,normalized growth,"S. cerevisiae deletion strains, locus YOR083W, strain WHI5, hits give low values",1.01
same,normalized growth,"S. cerevisiae deletion strains, locus YOR106W, strain vam3, hits give low values",0.997
same,normalized growth,"S. cerevisiae deletion strains, locus YOR136W, strain idh2, hits give low values",0.996
same,normalized growth,"S. cerevisiae deletion strains, locus YOR144C, strain elg1, hits give low values",0.965
same,normalized growth,"S. cerevisiae deletion strains, locus YOR184W, strain ser1, hits give low values",0.893
same,normalized growth,"S. cerevisiae deletion strains, locus YOR231W, strain MKK1, hits give low values",0.941
same,normalized growth,"S. cerevisiae deletion strains, locus YOR265W, strain rbl2, hits give low values",1.02
same,normalized growth,"S. cerevisiae deletion strains, locus YOR270C, strain vph1, hits give low values",0.963
same,normalized growth,"S. cerevisiae deletion strains, locus YOR290C, strain snf2, hits give low values",0.98
same,normalized growth,"S. cerevisiae deletion strains, locus YOR316C, strain cot1, hits give low values",0.959
same,normalized growth,"S. cerevisiae deletion strains, locus YPL051W, strain arl3, hits give low values",0.998
same,normalized growth,"S. cerevisiae deletion strains, locus YPL055C, strain LGE1, hits give low values",0.945
same,normalized growth,"S. cerevisiae deletion strains, locus YPL078C, strain atp4, hits give low values",1.01
same,normalized growth,"S. cerevisiae deletion strains, locus YPL106C, strain sse1, hits give low values",1.04
same,normalized growth,"S. cerevisiae deletion strains, locus YPL240C, strain hsp82, hits give low values",1
same,normalized growth,"S. cerevisiae deletion strains, locus YPL241C, strain CIN2, hits give low values",0.0807 (active)
same,normalized growth,"S. cerevisiae deletion strains, locus YPL256C, strain CLN2, hits give low values",0.933
same,normalized growth,"S. cerevisiae deletion strains, locus YPR119W, strain clb2, hits give low values",0.963
same,normalized growth,"S. cerevisiae deletion strains, locus YPR141C, strain kar3, hits give low values",0.992
same,normalized growth,"S. cerevisiae deletion strains, locus YPR163C, strain tif3, hits give low values",0.904 (active)
same,normalized growth,"S. cerevisiae deletion strains, locus YPR167C, strain met16, hits give low values",0.954
same,normalized growth,"S. cerevisiae deletion strains, strain wtn01, hits give low values",0.916
same,normalized growth,"S. cerevisiae strains, strain wild type, hits give low values",1
